# From article PMC5540273 (PLoS ONE, 2017)
# Tested on: ROS1
# Details: concentration: 1 μM,replicates: in singlicate; n = 1
# 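Also: KINOMEscan kinase panel screen.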
row,Structure (SMILES),%Inh [%]
1,O=C(Nc1ccccc1)c1cccc(Oc2ccc3nccn3n2)c1,0
2,Cc1ccc(CC(=O)N2CCc3cc(-c4cn(C)c5ncnc(N)c45)ccc32)cc1 [GSK2634758],9
3,COC(=O)c1cccc(NC(=O)NC2CCN(c3ccnc(NCc4ccc(F)cc4)n3)CC2)c1 [GSK1379860],8
4,Cc1n[nH]c2cc(Nc3ccnc(Nc4cccc(CN5CCOCC5)c4)n3)ccc12 [GW682569],57
5,CCN1CCN(CCCC(=O)Nc2n[nH]c3nc(-c4ccc(O)cc4)c(Br)cc23)CC1 [SB-731579],8
6,COc1ccc(Nc2nccc(N3CCC(NC(=O)c4cccc(C#N)c4)C3)n2)cc1 (stereo not shown) [GSK1379730],23
7,C[C@@H](Oc1cc(-n2cnc3cc(-c4ccncc4)ccc32)sc1C(N)=O)c1ccccc1Cl [GSK479719],8
8,Cc1nnc(-c2ccc3occ(-c4ccc(S(C)=O)cc4)c3n2)o1 (stereo not shown),0
9,Cn1cc(-c2cccc3c(N)c(C(N)=O)nnc23)cn1,6
10,Cl.Nc1n[nH]c2cc(-c3ccccn3)ccc12 [GSK2189892],12
11,COc1cccc(CNC(=O)NC2CCN(c3ccnc(Nc4cc(OC)c(OC)c(OC)c4)n3)C2)c1 (stereo not shown) [GSK1379765],48
12,Cc1ccc(C(=O)Nc2ccc(Oc3ccc4nc(NC(=O)C5CC5)cn4c3)c(F)c2)c(=O)n1-c1ccccc1,0
13,Cc1cccc2c(-c3ccncc3)c(-c3ccc(F)cc3)nn12.Cl [GW461487],0
